MITF inh: inhibitors of human MITF. O75030. AlphaScreen MITF homodimerization, bead proximity signal. inhibition, % at 2.6 µM. 650,000 tested, 0.91% active. AID 1259374; in the data active means inhibition above about 50%;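 further: 0% = vehicle wells with protein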
TEAD-YAP block: TEAD-YAP interaction inhibition. HEK-TIYL cells, TEAD-Gal4/YAP UAS-luciferase luminescence. inhibition, % at 9.12 µM. 640,000 tested, 1.4% active; in the data active means inhibition above about 32%;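 further: 0% = median of test compound wells and 100% = reference inhibitor wells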
FBW7 activator: activators of human E3 ligase FBW7; 650,000 tested, 0.13% active; AlphaScreen FBW7–phospho-cyclin E peptide binding, activator screen; Q969H0; normalized activity (activation), % at 26.1 µM; in the data active means normalized activity above about 1.9%;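 further: purified mutant Fbw7 with reduced substrate affinity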
GPR151 activ: activates the human receptor GPR151. Q8TDV0. PathHunter beta-arrestin GPR151 cells, luminescence. activation, % at 11.2 µM. 650,000 tested, 1% active; in the data active means activation above about 4.9%;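 further: 0% = median of compound wells and 100% = cells with positive control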
Target sequence (Q8TDV0 whole entry, looked up): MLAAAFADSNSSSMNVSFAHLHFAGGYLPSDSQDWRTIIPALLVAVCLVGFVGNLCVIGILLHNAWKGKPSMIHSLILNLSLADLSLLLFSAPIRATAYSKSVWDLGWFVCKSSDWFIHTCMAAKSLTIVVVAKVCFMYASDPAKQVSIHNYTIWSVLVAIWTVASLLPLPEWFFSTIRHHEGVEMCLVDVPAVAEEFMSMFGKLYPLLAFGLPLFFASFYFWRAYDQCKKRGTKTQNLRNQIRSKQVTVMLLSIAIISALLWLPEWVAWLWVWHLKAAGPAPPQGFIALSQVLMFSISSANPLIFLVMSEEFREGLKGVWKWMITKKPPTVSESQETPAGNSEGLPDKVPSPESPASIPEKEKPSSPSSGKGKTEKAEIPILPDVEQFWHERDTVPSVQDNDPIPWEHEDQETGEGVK
* marks the source's active call; other numbers are inactive results. Compounds with a hit are over-represented: about 3.4% of the library has one in this group of screens.

SMILES | MITF inh | TEAD-YAP block | FBW7 activator | GPR151 activ
COc1ccc(CNS(=O)(=O)c2ccc(C3CNC(=O)C3)cc2)cc1 (configuration not stated) | 9 | 12 | 1 | 0
COC(=O)c1c(NC(=O)c2ccco2)sc(C(=O)Nc2ccc(F)cc2)c1C | -2 | 4 | 0 | 0
O=C(NCC1CCC2(CCN(Cc3ccc4ncccc4c3)CC2)O1)C1CCCO1 (configuration not stated) | 2 | -3 | 2.1* | 1
Cn1cc(-c2ccc3cnc(Nc4ccc(-n5cnc(C(C)(C)C)n5)cc4)nc3c2)cn1 | -5 | 14 | 0 | 1
CC(=O)c1ccc(OCC(=O)NC(C)c2cnn(-c3ccccc3C)c2C)cc1 (configuration not stated) | 15 | 34* | 1 | 2
COc1ccc(-c2nsc3c(N4CCN(C)CC4)ncnc23)cc1 | -8 | 38* | 0 | 0
CCN(CC)S(=O)(=O)c1ccc(NC(=O)CCc2ccccc2)cc1 | 1 | 4 | 0 | 2
Cc1onc(-c2ccccc2Cl)c1C(=O)Nc1ccc(-c2nc3ccccc3[nH]2)cc1 | -3 | 33* | 0 | 4
COC(=O)C1=C(C)NC2=C(C(=O)CC(C)(C)C2)C1c1cccc(Cl)c1Cl (configuration not stated) | 0 | 2 | 2.0* | 1
COC(=O)C1=CN(Cc2ccc(OC)c(OC)c2)C=C(C(=O)OC)C1c1ccc(Br)cc1 | 4 | 3 | 1.9* | -2
O=[N+]([O-])c1c(N2CCCC2)cc(Cl)c2nonc12 | -2 | 33* | 0 | -2
CCOC(=O)c1ccc2c(c1)C1C=CCC1C(c1ccc(Cl)cc1)N2 (configuration not stated) | 12 | 10 | 0 | -1
Cc1ccc(NC(=O)CC2Sc3ccccc3NC2=O)c([N+](=O)[O-])c1 (configuration not stated) | 2 | 48* | 0 | 1
CC1=C(C(=O)OCc2ccccc2)C(c2cccc([N+](=O)[O-])c2)C2=C(CC(c3ccccc3)CC2=O)N1 (configuration not stated) | -4 | 56* | 0 | 0
COc1ccc(CNCc2ccco2)cc1OCc1ccccc1 | 41 | -12 | 0 | -1
CCCNc1nc(Nc2cnccn2)nc2c1ncn2C(C)C | 5 | 46* | 0 | 3
COc1ccccc1C(=O)Nc1ccc2nc(SC(C)c3ccccc3)sc2c1 (configuration not stated) | -4 | 54* | 0 | 3
c1ccc2sc(N3CCN(C4CCCCC4)CC3)nc2c1 | 7 | 69* | 0 | 0
COc1ccccc1N1CCN(c2ncnc3c2cnn3-c2ccccc2)CC1 | 6 | 11 | 1 | 0
Cn1ccnc1SCc1cc(=O)c(OC(=O)/C=C/c2ccccc2)co1 | -7 | -5 | 0 | 1
Fc1cc(-c2ccnc(Nc3ccc(-n4cnc(-c5ccccn5)n4)cc3)n2)cc(N2CCOCC2)c1 | 2 | 15 | 0 | 1
O=CNC(c1ccc(Cl)cc1)c1ccc(Cl)cc1 | 8 | 12 | 0 | 0
Nc1c(C(=O)c2ccc(F)cc2)sc2nc(-c3ccccc3)cc(-c3ccccc3)c12 | -4 | 3 | 0 | 1
CCOc1ccc(CN2CCOc3ccc(CN4CCN(C(C)=O)CC4)cc3C2)cc1 | -4 | 37* | 0 | 1
Cc1ccc2c(c1)C(=O)C(=O)N2CCCl | 0 | 60* | 0 | 1
SMILES | MITF inh | TEAD-YAP block | FBW7 activator | GPR151 activ
COc1ccccc1NC(=O)Cn1cnc2sc(C(=O)N3CCN(c4ccccc4)CC3)c(C)c2c1=O | 12 | 5 | 0 | -1
COc1ccccc1C(=O)Nn1c(-c2ccc(C(C)(C)C)cc2)nc2ccccc2c1=O | 17 | 40* | 0 | 0
c1ccc(COc2ccc(OCCCCN3CCNCC3)cc2)cc1 | 56* | -14 | 0 | 0
CCOC(=O)CSC1=C(C#N)C(c2ccco2)C(C(=O)Nc2ccccc2F)=C(C)N1 (configuration not stated) | 12 | 45* | 0 | 1
COc1ccc(C(C[N+](=O)[O-])Sc2ccccc2N)cc1 (configuration not stated) | 0 | 6 | 0 | 0
COc1ccc(N(Cc2ccccc2)C(=O)c2nc(S(C)(=O)=O)ncc2Cl)cc1 | 6 | 98* | 0 | 0
COc1cccc(CN2CCN(Cc3ccc(F)cc3)C(CCO)C2)c1OC (configuration not stated) | 11 | 10 | 0 | 0
CCC(C(=O)O)N1C(=O)/C(=C\c2ccco2)SC1=S (configuration not stated) | 59* | -6 | 0 | 1
COc1ccc(-c2nc(Nc3ccc(N4CCOCC4)cc3)c3ncn(-c4ccsc4)c3n2)cn1 | -2 | 45* | 0 | -1
Cc1cc(OCCOCCN2CCCC2)ccc1C(C)C | 25 | 2 | 0 | 4
CN(C)c1ccc(NC(=S)Nc2ccccc2)cc1 | -2 | -11 | -1 | -2
NC(=O)c1ccc(-c2nc(NCCc3ccc(O)cc3)c3ncn(-c4ccsc4)c3n2)cc1 | 8 | 43* | 0 | -1
O=C(Nc1ncc([N+](=O)[O-])s1)c1ccc(Cl)cc1Cl | 4 | 64* | 0 | -11
O=C(NCc1ccco1)c1ccncc1 | 7 | 10 | 0 | 1
CSc1ccc(CNC(C)(C)CO)cc1 | 12 | 7 | 0 | 0
CCc1ccccc1NC(=O)Cn1c(-c2nonc2N)nc2ccccc21 | -1 | 7 | 0 | 1
O=C(N/N=C/c1cc([N+](=O)[O-])ccc1Cl)c1cccnc1 | -3 | -6 | 0 | 0
CN1/C(=C/C=C(C#N)C#N)C=Cc2ccccc21 | 9 | -9 | 0 | 0
COC(=O)c1cnc(NCCc2ccc(OC)c(OC)c2)c2ccccc12 | 5 | 4 | 0 | 0
Nn1c(Cc2ccccc2F)nnc1SCc1cc(=O)oc2cc(O)c(O)cc12 | 95* | 6 | -1 | -1
Cc1ncn(-c2ccc(Nc3ncc4cccc(-c5cncnc5)c4n3)cc2)n1 | 6 | -23 | 0 | -2
COc1cc(-c2cn[nH]c2)cc2c(=O)[nH]c([C@H](N)Cc3cccc(F)c3)nc12 | -2 | 72* | 0 | -1
N#Cc1c(NC(=S)NC(=O)c2cccnc2)sc2c1CCCCCC2 | -1 | 14 | 0 | 3
COc1ccc(N2C(=O)C3CCCN3C2c2cc(OC)ccc2OC)cc1 (configuration not stated) | 18 | 9 | 1 | 0
O=C(O)c1ccc(N2N=C(c3ccccc3)/C(=C\c3cccc([N+](=O)[O-])c3O)C2=O)cc1 | 8 | -13 | 0 | -2
SMILES | MITF inh | TEAD-YAP block | FBW7 activator | GPR151 activ
Cc1ccc(C(=O)c2cc([N+](=O)[O-])ccc2N2CCOCC2)cc1C | 0 | 42* | 0 | 0
COC(=O)c1ccc(C2C3=C(CC(c4ccc(OC)cc4)CC3=O)Nc3ccccc3N2C(=O)c2ccccc2)cc1 (configuration not stated) | -1 | 4 | 0 | 1
CCc1ccccc1NC1C=CS(=O)(=O)C1 (configuration not stated) | 14 | 34* | 0 | 1
CC1(C)CC(=O)C2=C(C1)OC1=C(C(=O)CC(C)(C)C1)C2c1cc(C(C)(C)C)c(O)c(C(C)(C)C)c1 | 8 | 0 | 0 | 1
COc1cccc(/C=N/Nc2ccc([N+](=O)[O-])cn2)c1O | -12 | 66* | 8.6* | -5
Cc1ccc(NC(=O)/C(C#N)=C\c2ccccc2O)cc1 | 9 | 30 | 0 | -1
